# SARS PLpro yeast = blocks SARS-CoV papain-like protease in a yeast assay | Potency, µM (highest dose often 32.9 µM), for inactives: top-dose activity, positive = growth rescue, most hits filed as activators | S. cerevisiae expressing SARS-CoV PLpro, growth rescue | 330,000 compounds, 0.19% hits; calls by dose curve; further: potency means the concentration at half of the fitted maximal effect; 0% is about no effect; nearly all actives have a fitted effect of over 55% in size
# HCV inh = HCV inhibition | Huh7.5.1 HCVcc-Cre infection, luciferase reporter, 44 h | AID 651820 | 340,000 compounds, 3.4% hits | Potency, µM (titrated, usually from 41.8 µM), for the others: top-dose activity change, negative = inhibition, hits mostly inhibitors; active means well fitted inhibition curve with a large enough effect; inconclusive means small, poorly fitted or top-dose-only effect, or another doubt; inactive means no such curve, though single readings can be large or run the other way; further: potency means the concentration at half of the fitted maximal effect; on the % scale 0 is the no-effect control and ±100 the full control effect
#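 Infectious HCV cell culture screen: compound-treated cells (1,000/well, pre-plated 4 h) are infected with HCVcc-Cre at roughly 0.5 moi and grown 44 h. Infection is quantified by luciferase signal after 15 min substrate incubation at room temperature.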
# Marburg entry inh = Marburg virus entry inhibition; Marburg virus pseudotyped entry inhibition, cell reporter; 300,000 compounds, 1.8% hits; AID 540276; Potency, µM (series often up to 37.8 µM), for the others: at the highest dose activity change, negative = inhibition, hits mostly inhibitors; calls by dose curve; tested in HEK293 cells; further: potency means the concentration at half of the fitted maximal effect; on the % scale 0 is the no-effect control and ±100 the full control effect
# HCMV inh = human cytomegalovirus inhibition; HFF cells, HCMV-luciferase reporter, 72 h; stronger effect = lower value; activity change, negative = inhibition, % at 57.5 µM; 410,000 compounds, 4.5% hits; in the data active means activity change below about -60%; inconclusive means no clear call, values can overlap the other calls; inactive means above about -39%; further: on the % scale 0 is the no-effect control and ±100 the full control effect
#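 Human foreskin fibroblasts infected with luciferase-reporter HCMV at MOI 1 PFU/cell, compounds at two doses. Luciferase measured 72 h post infection; normalized to buffer-only basal and Salinomycin (10uM) controls.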
# Lassa entry inh = inhibitors of Lassa virus binding or cell entry | AID 540256 | 300,000 compounds, 1.2% hits | Lassa virus pseudotype entry inhibition, cell reporter | Potency, µM (titrated, usually from 37.9 µM), for the others: at the top dose activity change, negative = inhibition, most hits filed as inhibitors; calls by dose curve; tested in HEK293 cells; further: potency means the concentration at half of the fitted maximal effect; on the % scale 0 is the no-effect control and ±100 the full control effect; nearly all actives have a fitted effect of over 50% in size
# FMDV antiviral = antivirals against foot and mouth disease virus; FMDV antiviral cell-based qHTS; Potency, µM (highest dose often 57.9 µM), for the others: at the highest dose activity change, negative = inhibition, usual class: inhibitors; 410,000 compounds, 1.2% hits; AID 1159524; calls by dose curve; tested in HEK293T cells; further: read-out not given here; potency means the concentration at half of the fitted maximal effect; on the % scale 0 is the no-effect control and ±100 the full control effect; nearly all actives have a fitted effect of over 45% in size
# Active calls of the source: *; u = inconclusive; x = no result given; [ ] = dose if it differs, or a comment. Hits are enriched below; roughly 8% of the tested compounds scored in any of these assays.
SMILES,SARS PLpro yeast,HCV inh,Marburg entry inh,HCMV inh,Lassa entry inh,FMDV antiviral
Cc1cccc(N2CCN(C(=O)COc3ccc4c(C)cc(=O)oc4c3C)CC2)c1C,-8%,10µM*,u,-34,u,u
O=C(CCNC(=O)c1ccc([N+](=O)[O-])cc1)NNC(=O)c1ccncc1,6.3µM*,15%,x,4,x,-3%
COc1ccc(/C=C/C(=O)C(C)(C)C)cc1OC,-1%,1%,x,u,x,-4%
COc1ccccc1-n1c(-c2ccccc2)c[nH]c1=S,4%,-9%,x,-14,x,-12%
Cc1cc(C)cc(C(=O)NC(=S)Nc2ccc(Cc3ccncc3)cc2)c1,-18%,u,u,-74*,u,u
O=C(Cc1ccc(Cl)cc1)NC(=S)Nc1ccccc1N1CCOCC1,-20%,u,u,6,-10%,-8%
COc1ccc(/C=C/C(=O)c2ccc([N+](=O)[O-])o2)cc1OC,3%,5.6µM*,x,-104*,x,35µM*
CC/C(=N/Nc1ccccc1)c1cnnc(-c2ccccc2)n1,-21%,8.9µM*,1%,u,15%,3%
CCn1nc(NC(=O)c2ccccc2)c2cc3cccc(C)c3nc21,-1%,25µM*,u,-18,u,-18%
Cc1ccccc1Nc1c(-c2ccccc2O)nc2sccn12,x,x,3%[46.1 µM],-64*,5%[46.1 µM],-10%
Cc1ccccc1C(=O)N1Cc2cnnn2-c2ccccc2C1C#N (centres undefined),x,-14%[8.37 µM],x,-22,x,-14%
COc1ccc2nc(N3CCN(C(=O)CS(=O)(=O)c4ccc(C)cc4)CC3)sc2c1,x,x,x,-64*,-30%[46.1 µM],u
CC(C)(C)C(=O)Nc1nnc(SCC(=O)NCc2cccs2)s1,1%,-3%,4%,35,u,-3%
CCN(CC)c1ccc(/C=N/NC(=O)c2c[nH]c3ccccc23)cc1,-4%,u,4%,-67*,11µM*,6%
COc1ccc(/C=C2\COc3ccccc3C2=O)cc1OC,-81%,-27%,u,u,u,-23%
Cc1c(Cl)cccc1NC(=O)N1CCCN(c2nc(-c3ccccc3)ns2)CC1,-2%,u,u,-70*,u,u
COc1ccccc1/C=N/Nc1cc(C)nc2ccc(C)cc12,-1%,u,-3%[46.1 µM],27,21%[46.1 µM],4%
O=C1N/C(=C/c2ccc(N3CCOCC3)o2)C(=O)N1c1cccc(Cl)c1,0%,u,u,-100*,-30%,-17%
O=C1CC(c2ccc(Cl)cc2)c2cc3c(cc2N1)OCCO3 (centres undefined),x,x,u,u,-10%[46.1 µM],-12%
COc1ccc(/C=N/NC(=O)c2c(-c3ccccc3)noc2C)cc1,15%,-1%,27%,-6,u,u
Cc1ccc(C)c(C(=O)N(Cc2nc(-c3ccc(Cl)cc3)no2)C(C)C)c1,-26%,10µM*,x,-17,x,u
Nc1cc(-c2ccccc2)nc2ccccc12,x,x,x,8,x,x
C=CCN(CC=C)Cc1cc(=O)oc2cc(C)c(Cl)cc12,x,x,x,-3,x,-23%
Cn1cc(C(=O)c2ccc(Cl)cc2Cl)cc1C(=O)N/N=C(\N)COc1ccc(Cl)cc1Cl,u,13µM*,u,u,u,u
CCOC(=O)c1c(CSc2ccccc2)n(C)c2cc(Br)c(O)c(CN(C)C)c12,0%,u,u,-15,u,-26%
SMILES,SARS PLpro yeast,HCV inh,Marburg entry inh,HCMV inh,Lassa entry inh,FMDV antiviral
Cc1ccc(C(=O)N(Cc2cc3ccc(F)cc3nc2N2CCC(O)CC2)CC2CCCO2)cc1 (centres undefined),x,x,x,x,x,-6%
Cn1c(/C=C/c2cccc(Br)c2)nc2ccccc2c1=O,-7%,-85%,10µM*,-72*,u,9%
Cc1cc(=O)n2[nH]c(-c3ccsc3-n3c(C)ccc3C)cc2n1,2%,-7%,x,-17,x,-28%
CCSc1nsc(NC(=O)Nc2cccc(OC)c2)n1,-2%,-18%,11µM*,u,u,-26%
CCc1cccc(NC(=O)Cn2c(=O)n(CCCCCC(=O)NCc3ccc(F)cc3)c(=O)c3sccc32)c1,x,x,u,-7,0%[46.1 µM],u
COc1ccc(-n2nnnc2C2CCN(S(=O)(=O)c3ccc(NC(C)=O)cc3)CC2)cc1,x,x,-26%[46.1 µM],u,-5%[46.1 µM],u
Cc1ccc(-c2cccc(CN3CCN(C4CCN(C(C)C)CC4)C(CCO)C3)c2)o1 (centres undefined),1%,5µM*,x,12,x,-8%
COc1ccc(-c2cc(C3CCN(Cc4ccc([N+](=O)[O-])cc4)CC3)[nH]n2)cc1,3%,u,u,u,2%,u
CCCn1nc(NC(=O)C2CCCO2)c2cc3cccc(C)c3nc21 (centres undefined),-2%,11µM*,-5%[46.1 µM],8,-11%,3%
OCCN1CCN(C(c2cccs2)c2ccc3cccnc3c2O)CC1 (centres undefined),-33%,x,0%,x,x,x
O=C(N/N=C/c1cccc(Oc2ccccc2)c1)c1ccccc1Br,-19%,11µM*,u,-91*,6.5µM*,x
COc1cc(=O)n2c(c1C(=O)NCc1ccco1)CCN(C(=O)c1ccc(C)c(C)c1)CC2,x,x,x,x,x,-11%
CC(=O)N[C@H](C(=O)N[C@@H](C)C(=O)N[C@H](C#N)CC(=O)O)C(C)C,0%,x,x,x,x,x
Cc1ccc(S(=O)(=O)N2CCN(Cc3ccco3)CC2)cc1C,3%,2%,-1%[46.1 µM],u,14%[46.1 µM],-10%
CC(c1ccco1)N(C(=O)c1cc(Cl)cc(Cl)c1)c1ccccn1 (centres undefined),-2%,-25%,u,-62*,-29%,15%
CC(C)(C)c1ccc(CN2C3=NCCCN3c3ccccc32)cc1,-4%,32µM*,2.6µM*,-85*,u,u
CC(NC(=O)Cn1ccc2cc(S(=O)(=O)N3CCCCCC3)ccc21)c1ccccc1 (centres undefined),x,x,x,-26,-28%[46.1 µM],-4%
N#Cc1ccc(Nc2nc(-c3ccc(O)cc3O)cs2)cc1C(F)(F)F,0%,11µM*,x,x,x,35µM*
CCN1C(=O)C(CC(=O)Nc2ccc(OC)cc2)N(CCN2CCOCC2)C1=S (centres undefined),0%,9%,x,-1,x,-16%
O=[N+]([O-])c1cc(CN2CCN(c3ccccc3)CC2)c(O)c2ncccc12,1%,u,u,-89*,u,-20%
Cn1cc(/C=N/NC(=O)c2ccccc2O)c2ccccc21,-1%,-8%,x,14,x,43%
COc1cc(OC)c2c(=O)c(OC)c(-c3ccc(OC)c(OC)c3)oc2c1,14%,1.1µM*,x,x,x,5%
